Data taken from PubChem BioAssay (Tox21).
Inconclusive results are not listed. A call without a number means that no potency is given here. Unmarked numbers belong to inactive results. Calls of active or inactive are those of the source. Calls follow the shape of the dose curve; as a rule, active = well fitted activation curve with a large enough effect in the repeat runs; inconclusive = weak or mixed curves; inactive = flat fitted curve, though single readings scatter.

Assay: A CellTox Green Cytotoxicity Assay to monitor cytotoxicity in HEK293 cells - 8 hour (AID 1224884); also: nearly all actives have a fitted effect of over 35% in size
Settings: CellTox Green fluorescence; series mostly up to 76.8 µM
Summary of the method: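 HEK293 cells premixed with CellTox Green dye were seeded at 600 cells/well and left 5 h at 37 C/5% CO2 before pin transfer of 23 nL compound in DMSO. Fluorescence from dye bound to dead-cell DNA was read during 40 h treatment.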
Potency is read from the fitted curve at half-maximal effect.

SMILES | Potency | cytotoxicity increase
O=[N+]([O-])c1cc(C(F)(F)F)c(Cl)c([N+](=O)[O-])c1Nc1ncc(C(F)(F)F)cc1Cl | 49 µM (active) | 
CC#C[C@]1(O)CC[C@H]2[C@@H]3C[C@H](C)C4=CC(=O)CC[C@]4(C)[C@H]3CC[C@@]21C | inactive | 
CNC(=O)O/N=C(\C)C(C)S(C)(=O)=O (configuration not stated) | inactive | 
O=P(Cl)(Cl)Cl | inactive | 
O=Cc1ccccc1 | inactive | 
N#Cc1c[nH]cc1-c1cccc2c1OC(F)(F)O2 | inactive | 
COc1nc(C)nc(NC(=O)NS(=O)(=O)c2ccccc2Cl)n1 | inactive | 
c1ccc(N=NNc2ccccc2)cc1 | inactive | 
Nc1ccc(N=Nc2ccccc2)cc1 | inactive | 
CCC[CH2][Sn]([CH2]CCC)([CH2]CCC)[O][Sn]([CH2]CCC)([CH2]CCC)[CH2]CCC | 2.14 µM (active) | 
C#CCO | inactive | 
ClCBr | inactive | 
COP(=S)(OC)Oc1nc(Cl)c(Cl)cc1Cl | inactive | 
CC(=O)[O][Sn]([c]1ccccc1)([c]1ccccc1)[c]1ccccc1 | 0.347 µM (active) | 
CCCCCON=O | inactive | 
OCC(Br)CBr (configuration not stated) | inactive | 
[O]=[Cr](=[O])([OH])[O][Cr](=[O])(=[O])[OH] | inactive | 
N#CC(C#N)=NNc1cccc(Cl)c1 | inactive | 
CO/N=C(/C1=NOCCO1)c1ccccc1Oc1ncnc(Oc2ccccc2Cl)c1F | inactive | 

SMILES | Potency | cytotoxicity increase
CC(C)C(Nc1ccc(C(F)(F)F)cc1Cl)C(=O)OC(C#N)c1cccc(Oc2ccccc2)c1 (configuration not stated) | inactive | 
[Cl-].[Cl-].[Sn+2] | inactive | 
COP(=O)(OC)O/C(=C\Cl)c1cc(Cl)c(Cl)cc1Cl | inactive | 
CCCN | inactive | 
CSSC | inactive | 
CC(C)(C)c1ccc(OP(=O)(Oc2ccccc2)Oc2ccccc2)cc1 | inactive | 
C=CCBr | inactive | 
CC(C)=CCN1CC[C@@]2(C)c3cc(O)ccc3C[C@@H]1[C@@H]2C | inactive | 
CC[C@]1(O)CC[C@H]2[C@@H]3CCC4=CCCC[C@@H]4[C@H]3CC[C@@]21C | inactive | 
O=C1C(Cl)=C(Cl)C(=O)C(Cl)=C1Cl | inactive | 
ClC(Cl)C(Cl)(Cl)Cl | inactive | 
CO/N=C(\C(=O)OC)c1ccccc1CO/N=C(\C)c1cccc(C(F)(F)F)c1 | inactive | 
Clc1c(Cl)c(Cl)c(Cl)c(Cl)c1Cl |  | -13.2% [at 6.97 µM]
CCNS(=O)(=O)C(F)(F)C(F)(F)C(F)(F)C(F)(F)C(F)(F)C(F)(F)C(F)(F)C(F)(F)F | inactive | 
CC(C)N(C(=O)SC/C(Cl)=C/Cl)C(C)C | inactive | 
CSC1=N[C@@](C)(c2ccccc2)C(=O)N1Nc1ccccc1 | inactive | 
CCn1cc[n+](C)c1 (tested in a mixture with another compound) | inactive | 
c1ccc2c(c1)cc1ccc3cccc4ccc2c1c34 | inactive | 
